From PubChem BioAssay AID686978 (National Center for Advancing Translational Sciences (NCATS), 2013)
Several values for one entry are separate records, joined by “and”; a condition that tells them apart may be missing. Equal entries are not always repeated. Among all 420,000 compounds or so, about 64,000 (15%) were called active. Roughly 27% stayed inconclusive and do not appear here. Calls follow the shape of the dose curve; as a rule, active = well fitted inhibition curve with a large enough effect; inconclusive = small, poorly fitted or top-dose-only effect; inactive = flat fitted curve, though single readings scatter. These entries were drawn from the full list.

assay: qHTS for Inhibitors of human tyrosyl-DNA phosphodiesterase 1 (TDP1): qHTS in cells in absence of CPT; conditions: DT40 Tdp1-/- hTDP1 cells, no CPT, ATP luminescence, 48 h; activity change, negative = growth inhibition: at 46.2 µM (top of the series); also: nearly all actives have a fitted effect of over 55% in size
In short: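 Readout: luminescence from CellTiter-Glo after 30 min in the dark at RT. Cells: DT40 Tdp1-/- with stable hTDP1, 400/well. Exposure: compounds alone, ≥48 hr, 37 °C.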
% is scaled to controls: 0 for no effect and ±100 for the full control effect; potency is read from the fitted curve at half-maximal effect.

Compound | activity change, negative = growth inhibition | Potency
CCOC(=O)c1nnn2c1nc(N1CCN(c3ccccc3)CC1)c1ccccc12 | – | 14.6 µM (active)
CC1CCN(C(=O)Cn2cc(C(=O)c3ccco3)c3ccccc32)CC1 | -5.83% (inactive) | –
COc1ccc(S(=O)(=O)NC2(C(F)(F)F)N=C3SCCN3C2=O)cc1 (centres undefined) | 1.14% (inactive) | –
O=C(COC(=O)c1ccccc1O)NCc1ccco1 | 25.6% (inactive) | –
COc1ccc(C(=O)Nc2ccc3nc(N4CCCCC4)cc(C)c3c2)cc1OC | – | 14.6 µM (active) and 16.4 µM (active)
Cc1cc(N/N=C/c2ccccc2F)c2ccccc2n1 | -12.4% (inactive) | –
CC(CCO)Nc1nc2c([nH]1)c(=O)n(C)c(=O)n2C (centres undefined) | -0.337% (inactive) | –
CC(C)Cc1ccc(-c2cc3nc(NCc4cccc(Cl)c4)ccn3n2)cc1 | – | 18.4 µM (active)
Cc1cc(C)c(C=NNc2nc3c([nH]2)c(=O)n(C)c(=O)n3C)c(C)c1 | 1.78% (inactive) | –
Cc1cccc(N=C2NC(=O)/C(=C/c3cn(C)c4ccccc34)S2)c1 | – | 16.4 µM (active)
CCN(CC)CCN(C(=O)c1cc(Cl)sc1Cl)c1nc2cc3c(cc2s1)OCO3 | -28.6% (inactive) | –
Fc1cccc(-n2ncc3c2ncn2nc(-c4ccccc4Cl)nc32)c1 | -15.3% (inactive) | –
O=C(NCCc1ccc2c(c1)OCCO2)c1cc2ccccc2o1 | – | 20.6 µM (active)
CCOC(=O)c1c(/N=C/C2C(=O)CC(C)(C)CC2=O)sc(C)c1C | -3.59% (inactive) | –
CCOC(=O)c1c(NC(C)=O)c2c3c(sc2n1Cc1c(C)cc(C)cc1C)CCCC3 | – | 13 µM (active)
COc1ccc(CSc2nnnn2-c2ccc(C(=O)O)cc2)cc1 | 2.56% (inactive) | –
Cc1ccc(Cn2c(SCC(=O)N/N=C/c3ccccc3OCC(=O)O)nc3ccccc32)cc1 | 13% (inactive) | –
COc1ccc(CNc2ncncc2-c2ccccc2OC)c(OC)c1 | -11.4% (inactive) | –
CC(C)(C)OC(=O)C[C@H]1C/C=C\C[C@@H](CC(=O)N[C@H](CO)Cc2ccccc2)C(=O)NC[C@@H](c2ccccc2)OC1=O | – | 18.4 µM (active)
COc1cc2c(cc1OC)CN(C(=O)c1cc(=O)c3ccccc3o1)CC2 | – | 3.26 µM (active)
COc1ccc(CN2C(=O)C(NC(=O)c3cccc(C)c3)(C(F)(F)F)N=C2c2ccccc2)cc1 (centres undefined) | – | 20.6 µM (active)
CCOC(=O)c1c(N)sc2c1CCCC2=O | – | inactive
CCOC(=O)C(=O)Nc1nc(-c2ccccc2)c(CC)s1 | 8.26% (inactive) | –
O=c1cnnc(Nc2ccccc2F)[nH]1 | -37.5% (inactive) | –
Cc1cccc2cc(CN(Cc3cccs3)C(c3nnnn3C3CCCC3)C(C)C)c(=O)[nH]c12 (centres undefined) | -20.3% (inactive) | –
COc1ccccc1-n1c(SCC(=O)Nc2cccc(C(=O)O)c2)nnc1-c1ccccc1O | -7.49% (inactive) | –

Compound | activity change, negative = growth inhibition | Potency
CN(C)c1ccnc(Nc2ccc(F)cc2)c1C#N | -0.174% (inactive) | –
COc1cccc(NC(=S)NCCCN2CCOCC2)c1 | -0.715% (inactive) | –
N#C/C(=C\c1ccccc1F)c1nc2ccccc2c(=O)[nH]1 | -10.4% (inactive) | –
Cc1ccc(CNC(=O)COc2ccc(S(=O)(=O)NC(C)C)cc2)cc1 | -10.9% (inactive) | –
COc1cc(C)ccc1OCC(=O)OCC(=O)c1ccc[nH]1 | -12.9% (inactive) | –
Cc1ccc(OCCCn2c(=O)oc3ccccc32)cc1 | 11.2% (inactive) | –
CCCCN(CCCC)CCNC(=O)CN1C(=O)COc2ccc(S(=O)(=O)N3CCOCC3)cc21 | -17.6% (inactive) | –
O=C1c2ccccc2C(=O)N1Cc1cc(-c2ccccc2Cl)no1 | -2.31% (inactive) | –
CCOc1ccccc1NC(=O)CSc1ncc(S(=O)(=O)c2ccc(C(C)(C)C)cc2)c(=O)[nH]1 | -3.29% (inactive) | –
C=CCOc1ccc(C2/C(=C(\O)c3c(C)[nH]c(C(=O)OC)c3C)C(=O)C(=O)N2CCN(C)C)cc1 (centres undefined) | 13.3% (inactive) | –
Cc1cc(-n2nc(C)cc2C)n2nc(C)c(-c3ccccc3)c2n1 | -1.3% (inactive) | –
CC(=O)Nc1ccc(S(=O)(=O)Nc2ccc(N3CCCCC3)cc2)cc1 | – | 2.91 µM (active)
Cc1ccc(S(=O)(=O)N2CCCCC2)cc1NC(=O)CCNC(=O)c1ccccc1 | -24.2% (inactive) | –
C#CCOc1ccccc1/C=C1/C(=O)ON=C1C | – | 14.6 µM (active)
CCOC(=O)c1ccc(NC(=O)C2CC(=O)N(c3ccc4c(c3)OCCO4)C2)cc1 (centres undefined) | -1.25% (inactive) | –
Cc1cnc(CNc2ncncc2-c2ccccc2Cl)cn1 | 3.24% (inactive) | –
O=c1c2ccccc2c(-c2ccccc2)nn1-c1ccccn1 | -23% (inactive) | –
O=C(CSc1ccccn1)N1CCN(S(=O)(=O)c2ccc(Cl)cc2)CC1 | -22.9% (inactive) | –
C[C@@H]1CN([C@@H](C)CO)C(=O)c2cc(NC(=O)C3CC3)ccc2O[C@H]1CN(C)C | -12.9% (inactive) | –
CC(C)=C(NC(=O)c1ccco1)C(=O)NCCc1nc2ccccc2[nH]1 | -3.68% (inactive) | –
c1ccc(CSCCc2ccncc2)cc1 | -29.7% (inactive) | –
c1ccc(-c2cnc(CN3CCN(c4ccccc4)CC3)o2)cc1 | -4.06% (inactive) | –
COc1ccccc1C(=O)NC(=S)Nc1ccc(N2CCOCC2)cc1 | – | 0.206 µM (active)
O=C(NCc1cccc(Cl)c1)C1CCN(c2nnc(N3CCCC3=O)s2)CC1 | 1.66% (inactive) | –
COc1cccc(NC(=O)N(C)C[C@@H]2Oc3ncc(Br)cc3C(=O)N([C@@H](C)CO)C[C@H]2C)c1 | -25.5% (inactive) | –
COc1cccc(N(CC(=O)N2CCc3ccccc3C2)S(C)(=O)=O)c1 | 5.09% (inactive) | –

Compound | activity change, negative = growth inhibition | Potency
Cc1[nH][nH]c(=O)c1N=Nc1ccccc1 | -5.5% (inactive) | –
Cc1ccc(OCC(=O)Nc2ccc(-c3nnc(-c4ccco4)o3)cc2)cc1 | -26.1% (inactive) | –
CCN1CCN(C(c2ccc(C)cc2)c2c(O)cc(C)n(Cc3ccco3)c2=O)CC1 (centres undefined) | -8.76% (inactive) | –
COc1ccc(N(CC(=O)Nc2cc(OC)ccc2OC)S(=O)(=O)c2c(C)noc2C)cc1 | – | 23.1 µM (active)
O=C(COc1cc2oc(=O)c3c(c2cc1Cl)CCC3)NCCCN1CCOCC1 | 1.09% (inactive) | –
CC1CN(Cc2ccccc2)C(=S)NC1=O (centres undefined) | -1.83% (inactive) | –
Cc1cc(Nc2ccc(C(=O)N3CCCCC3)cc2)c2cccc(C)c2n1 | -23.9% (inactive) | –
COc1cc(/C=C/C(=O)OCC(=O)N2CCOCC2)ccc1OCC#N | -18.8% (inactive) | –
COc1ccc(C2=NOC(C(=O)NCc3ccco3)C2)cc1OC (centres undefined) | – | 2.59 µM (active)
C[C@H]1CN([C@@H](C)CO)C(=O)CCCn2cc(nn2)CO[C@@H]1CN(C)S(=O)(=O)c1ccc(-n2cccn2)cc1 | -29.1% (inactive) | –
CCOC(=O)N1CCN(c2c(NCCN3CCN(c4ccccc4F)CC3)c(=O)c2=O)CC1 | -8.93% (inactive) | –
O=C(CN1C(=O)CCS(=O)(=O)c2ccccc21)NCc1ccc(F)cc1 | -17.2% (inactive) | –
CCc1ccc(NC(=O)Cn2nnc(C(=O)NCc3ccc4c(c3)OCO4)c2N)cc1 | -16.8% (inactive) | –
O=C(NCc1ccc2c(c1)OCO2)C12CC3CC(CC(C3)C1)C2 | -22.8% (inactive) | –
COc1ccc(-c2c(C)cc3oc(=O)cc(-c4ccccc4)c3c2C)cc1OC | – | 23.1 µM (active)
CCOc1ccc(-c2nnc(-c3ccco3)o2)cc1 | 2.07% (inactive) | –
O=C(NCCc1ccccc1)C1CC1 | 19.3% (inactive) | –
O=C(c1cc(-c2ccc(O)cc2)on1)N1CCOCC1 | -0.712% (inactive) | –
Cc1ccc(-c2nnc3c4ccccc4c(C)nn23)cc1NC(=O)c1cccc(Br)c1 | -14.7% (inactive) | –
COc1ccc2c(c1)N(C)/C(=C1/SC(=S)N(NC(C)=O)C1=O)S2 | 0% (inactive) | –
C#CCOCCOCCOCCNc1nc(N2CCOCC2)nc(N2CCN(C(=O)[C@H](Cc3ccc(O)cc3)n3cc(CCO)nn3)CC2)n1 | 20.5% (inactive) | –
CCOc1ccc(C(=O)Nc2ccc(CN3CCOCC3)cc2)cc1Cl | -7.26% (inactive) | –
COc1cccc(CNS(=O)(=O)c2ccc3c(c2)CC(C)N3C(=O)C2CCC2)c1 (centres undefined) | – | 16.4 µM (active) and 7.31 µM (active)
COc1ncnc2sc3c(c12)CCCC3 | -6.77% (inactive) | –
CCn1nc(C(=O)OCC(=O)N2c3ccccc3CC2C)c2ccccc2c1=O (centres undefined) | -7.1% (inactive) | –
COc1cccc(-c2nc(Nc3ccncc3)c3ccccc3n2)c1 | – | 10.3 µM (active)

Compound | activity change, negative = growth inhibition | Potency
O=c1c(-c2cccc(Cl)c2)c[nH]n1-c1ccccc1 | – | 16.4 µM (active)
CN(C1CCS(=O)(=O)C1)S(=O)(=O)c1ccc2ccccc2c1 (centres undefined) | -18.1% (inactive) | –
CC(O)c1nc2ccccc2n1Cc1ccc([N+](=O)[O-])cc1 (centres undefined) | 9.29% (inactive) | –
COc1ccc(CC(=O)NC(C)CCc2ccccc2)cc1 (centres undefined) | -14.4% (inactive) | –
Cc1cccc(NC(=O)COc2ccccc2C)n1 | -22.7% (inactive) | –
CCOc1ccc(-c2cc3c(=O)n(CC(=O)NCc4ccc(OC)cc4)ccn3n2)cc1 | -10.6% (inactive) | –
CC(C)(C)OC(=O)C1=C(CO)CS[C@@H]2[C@H](NC(=O)Cc3ccccc3)C(=O)N12 | -14% (inactive) | –
Nc1ccc(/C=C/c2ccnc3ccccc23)c([N+](=O)[O-])c1 | – | 10 µM (active)
C#CCN(N(C)c1ncc(C(F)(F)F)cc1Cl)S(=O)(=O)c1ccc2ccccc2c1 | -19.9% (inactive) | –
CC(C)(C)OC(=O)NC(Cc1ccccc1)C(=O)NC(CSC1CCCCO1)C(=O)NN (centres undefined) | 0.0689% (inactive) | –
Cc1ccc(/C=N/NC(=O)Cn2ccc(C(F)(F)F)n2)o1 | -0.299% (inactive) | –
Cc1cc(NS(=O)(=O)c2ccccc2)no1 | -2.46% (inactive) | –
O=C(Cn1cnc([N+](=O)[O-])n1)NCCc1ccccc1 | 2.11% (inactive) | –
COCc1ccc(CN2CCC(Oc3ccc(C(=O)NCc4ccccn4)cc3)CC2)o1 | -22.1% (inactive) | –
CCN(CC)CCN1C(=O)C(=O)/C(=C(/O)c2ccccc2)C1c1ccccc1F (centres undefined) | -6.62% (inactive) | –
Cc1noc(C)c1NC(=O)Nc1cccc2c1O[C@H](CN(C)C(=O)Nc1ccccc1)[C@@H](C)CN([C@H](C)CO)C2=O | -6.07% (inactive) | –
COc1ccc(C)c(Cn2c(-c3nonc3N)nc3ccccc32)c1 | – | 2.31 µM (active)
COc1ccccc1OCCn1c(SCC(N)=O)nc2ccccc21 | -6.59% (inactive) | –
Cc1oc2c(C)c3oc(=O)c(CC(=O)N[C@@H](CC(C)C)C(=O)N[C@@H](Cc4ccccc4)C(=O)O)c(C)c3cc2c1C | 4.05% (inactive) | –
CCOC(=O)c1cc(S(=O)(=O)NCCc2ccc(OC)c(OC)c2)cn1C | -18.3% (inactive) | –
Cc1nc(C)c2c(c1C(F)(F)F)-c1ccccc1C2(F)F | -11.9% (inactive) | –
Cc1ccc(S(=O)(=O)n2nc(OC(=O)C(C)(C)C)cc2N)cc1 | -29.9% (inactive) | –
O=C1[C@H]2[C@@H](c3ccc(F)cc3)N3C(=O)N(c4ccc(C(F)(F)F)cc4)C(=O)[C@@]3(Cc3ccccc3)[C@H]2C(=O)N1C1CCCCC1 | – | 11.6 µM (active)
COc1cccc(C(=O)N2CCC(n3nccc3NC(=O)C3CCOC3)CC2)c1 (centres undefined) | 3.75% (inactive) | –
CCN(CCCNC(=O)C1CCN(S(=O)(=O)c2cnc[nH]2)CC1)c1ccccc1 | -18.9% (inactive) | –
COc1ccc([N+](=O)[O-])cc1NCC(=O)c1ccc(C)cc1 | -24.8% (inactive) | –
